Inconclusive results are not listed. A call without a number means that no potency is given here. Calls of active or inactive are those of the source. Calls come from the whole dose curve; as a rule, active = well fitted activation curve with a large enough effect in the repeat runs; inconclusive = weak or mixed curves; inactive = no such curve, though single readings can be large or run the other way.
Test: qHTS assay for small molecules that induce genotoxicity in human embryonic kidney cells expressing luciferase-tagged ATAD5 (AID 651632); note: nearly all actives have a fitted effect of over 15% in size
Details: HEK293T ATAD5-luciferase induction, 16 h; series mostly up to 83.3 µM
Excerpt: U.S. Tox21 Program National Center for Advancing Translational Sciences [NCATS] NIH Chemical Genomics Center [NCGC] U.S. Environmental Protection Agency [EPA] National Institutes of Environmental Health Sciences [NIEHS] National Toxicology Program [NTP] U.S. Food and Drug Administration [FDA] Tox21 Assay Overview: As cancer cells divide rapidly and during every cell division they need to duplicate their genome by DNA replication. The failure to do so results in the cancer cell death. Based on this concept, many chemotherapeutic agents were developed but have limitations such as low efficacy and severe side effects etc. A new cell based assay was developed to find the compounds that effectively block DNA replication either by directly damaging DNA or by inhibiting other cellular mechanisms. Enhanced Level of Genome Instability Gene 1 (ELG1; human ATAD5) protein levels increase in response to various types of DNA damage. Using a luciferase reporter-gene tagged with ATAD5, a cell-based assay [developed by Kyungjae Myung, NHGRI, NIH] was used to measure the induction of ATAD5 in human embryonic kidney cells (HEK293T). So, increase in luciferase activity can be used to identify the compounds that cause genetic stress.
Tox21 Assay Protocol Summary: For genotoxicity screening, 2,000 cells in 5 uL/well were dispensed into white, solid-bottom 1536-well plates using a Multidrop Combi (Thermo Scientific) dispenser. Following transfer of 23 nL compound or DMSO vehicle by a pin tool, the plates were incubated 16 hr at 37C and 5% CO2. 5 ul Amplite (AAT Bioquest, Inc.) was then added to each plate and following 30 min incubation at room temperature, luciferase activity was quantified on a ViewLux CCD-based plate reader.
Potency is the fitted concentration of half-maximal effect.

SMILES | Potency
CCc1nn(C)c(C(=O)NCc2ccc(C(C)(C)C)cc2)c1Cl | inactive
S=C=Nc1cccc2ccccc12 | inactive
Clc1ccc(C(c2ccc(Cl)cc2)C(Cl)(Cl)Cl)cc1 | inactive
CCN | inactive
COP(=S)(OC)Oc1cc(Cl)c(Br)cc1Cl | inactive
BrC(Br)C(Br)(Br)Br | inactive
ClC1=C(Cl)C2(Cl)C3C(Cl)C(Cl)CC3C1(Cl)C2(Cl)Cl (stereo not given) | inactive
CCCCCCCCCCCCCCCC[n+]1ccccc1 | inactive
CCCOCC(=Nc1ccc(Cl)cc1C(F)(F)F)n1ccnc1 | inactive
Nc1ccc(Cc2ccc(N)c(Cl)c2)cc1Cl | inactive
CCCCCCCCCCCCCCCCCCn1cc[n+](C)c1 | inactive
Clc1ccc(CCC(Cn2ccnc2)Sc2c(Cl)cccc2Cl)cc1 (stereo not given) | inactive
CC(C)(C)c1ccc(CSc2cnn(C(C)(C)C)c(=O)c2Cl)cc1 | inactive
CC[C@H]1C[C@@H]2C[C@H]3c4[nH]c5ccc(OC)cc5c4CCN(C2)[C@@H]13 | inactive
O=[N+]([O-])c1ccc2ccc3cccc4ccc1c2c34 | 48.5 µM (active)
Oc1ccc2ccc3cccc4ccc1c2c34 | inactive
COc1ccc(/C(=C/C(=O)N2CCOCC2)c2ccc(Cl)cc2)cc1OC | inactive
ClC1=C(Cl)C2(Cl)C3C(Cl)C=CC3C1(Cl)C2(Cl)Cl (stereo not given) | inactive
CCCCCCCCCCCCCCC(Br)C(=O)O (stereo not given) | inactive
Cc1cc(C)c(C2=C(OC(=O)CC(C)(C)C)C3(CCCC3)OC2=O)c(C)c1 | inactive

SMILES | Potency
COC12CC[C@@]3(C[C@@H]1C(C)(O)C(C)(C)C)[C@H]1Cc4ccc(O)c5c4[C@@]3(CCN1CC1CC1)[C@H]2O5 (stereo not given in full) | inactive
Oc1cc(Cl)c(Cl)c(Cl)c1 | inactive
CS(=O)(=O)c1ccc(C(=O)C2C(=O)CCCC2=O)c([N+](=O)[O-])c1 | inactive
O=c1[nH]c2ccccc2n1C1CCN(CCCC(c2ccc(F)cc2)c2ccc(F)cc2)CC1 | inactive
CC1(C)CN=C(NN=C(/C=C/c2ccc(C(F)(F)F)cc2)/C=C/c2ccc(C(F)(F)F)cc2)NC1 | inactive
CC(C)C1CCC(Cc2ccc(Cl)cc2)C1(O)Cn1cncn1 (stereo not given) | inactive
CN(C)C1CSSSC1 | inactive
Oc1ccc(C(c2ccc(O)cc2)(C(F)(F)F)C(F)(F)F)cc1 | inactive
CC1(C)C(/C=C(\Cl)C(F)(F)F)C1C(=O)OC(C#N)c1cccc(Oc2ccccc2)c1 (stereo not given) | inactive
CC(C)OS(C)(=O)=O | inactive
CCOCn1c(-c2ccc(Cl)cc2)c(C#N)c(Br)c1C(F)(F)F | inactive
Clc1ccc(-c2ccc(Cl)c(Cl)c2Cl)c(Cl)c1Cl | inactive
O=C(CCl)Nc1ccccc1 | inactive
C[C@]12CC[C@H]3[C@@H](CCC4=CC(=O)CC[C@@]43C)[C@@H]1CC[C@@H]2O | inactive
CCOCCOC(C)=O | inactive
Cc1ccc(OP(=O)(Oc2ccccc2)Oc2ccccc2)cc1 | inactive
CCN(CC)C(=S)[S-].CCN(CC)C(=S)[S-].[Zn+2] | 5.4 µM (active)
CC(C)(C)c1cc([N+](=O)[O-])cc(C(C)(C)C)c1O | inactive
C[C@]12CC[C@@H]3c4ccc(OC(=O)N(CCCl)CCCl)cc4CC[C@H]3[C@@H]1CC[C@@H]2O | inactive
CCCCCCCCCC[N+](C)(C)CCCCCCCCCC | inactive

From PubChem BioAssay (Tox21)
